Shown are actives, neighbours in structure and some others; about 2.4% of the full set was active somewhere.
TSG101-PTAP inh: blocks PTAP/TSG101 interaction to inhibit HIV-1 budding | 340,000 tested, under 10 active | AID 493005 | Fluorescence polarization, FITC-PTAP peptide / Tsg101 binding | Potency, µM (highest dose often 115 µM), for the others: at the highest dose activity change, negative = inhibition, hits mostly inhibitors; active = well fitted inhibition curve with a large enough effect in the main read-out, with a control signal flat, not every such curve was filed as active; inconclusive = small, poorly fitted or top-dose-only effect, or effect the other way, or a change in a side signal; inactive = no such curve, though single readings can be large or run the other way; also: % of control where 0% means no effect
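Compounds were pin-transferred onto Tsg101 binding domain (10 uM final) in HEPES pH 7.5 buffer, then FITC-PTAP peptide was added at 50 nM final. After 20 min at RT, polarization reported peptide displacement across a qHTS concentration series.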
ALOX12 inh: inhibitors of human 12S-lipoxygenase ALOX12. P18054. purified 12hLO, xylenol orange hydroperoxide absorbance. Potency, µM (doses to about 108 µM), without a hit: top-dose activity change, negative = inhibition, usual class: inhibitors. 580,000 compounds, 1.1% hits; also: % is scaled to controls: 0 for no effect and ±100 for the full control effect
Target sequence (P18054 whole entry, looked up): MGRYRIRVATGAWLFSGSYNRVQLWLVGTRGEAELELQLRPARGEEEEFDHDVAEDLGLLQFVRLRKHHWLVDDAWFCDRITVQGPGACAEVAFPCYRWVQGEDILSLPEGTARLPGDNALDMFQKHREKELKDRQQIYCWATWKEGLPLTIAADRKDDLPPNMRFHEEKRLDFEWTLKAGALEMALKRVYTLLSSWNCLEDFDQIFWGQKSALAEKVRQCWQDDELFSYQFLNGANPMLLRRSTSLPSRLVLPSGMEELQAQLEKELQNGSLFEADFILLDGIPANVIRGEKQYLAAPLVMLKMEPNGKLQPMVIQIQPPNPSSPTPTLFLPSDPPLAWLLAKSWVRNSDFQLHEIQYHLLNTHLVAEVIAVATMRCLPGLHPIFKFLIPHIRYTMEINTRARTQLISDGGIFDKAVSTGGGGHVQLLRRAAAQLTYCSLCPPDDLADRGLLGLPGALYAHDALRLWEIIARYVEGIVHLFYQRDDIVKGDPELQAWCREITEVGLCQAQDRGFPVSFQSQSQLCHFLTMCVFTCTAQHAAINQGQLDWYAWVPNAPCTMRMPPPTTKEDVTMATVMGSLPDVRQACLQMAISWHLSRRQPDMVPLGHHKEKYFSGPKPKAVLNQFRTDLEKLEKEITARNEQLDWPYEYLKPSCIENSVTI
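Purified human 12hLO at 150 nM in 25 mM Hepes, 0.01% Triton X-100, pH 7.0, preincubated 15 min at room temperature with compound. Reaction started with 40 uM arachidonic acid, 30 min at room temperature. Hydroperoxide measured by Fe-xylenol orange, 573/405 nm absorbance ratio.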
Rango-impB inh: Rango-importin beta binding inhibition; Q14974; Rango CFP/YFP FRET sensor + importin beta, 45 min; Potency, µM (series often up to 92.2 µM), without a hit: at the top dose inhibition of complex formation; 340,000 compounds, 0.031% hits; calls by dose curve;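 also: 0% = DMSO wells and 100% = buffer wells lacking importin beta; nearly all actives have a fitted effect of over 15% in size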
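FRET biosensor Rango (snurportin 1 IBB between N-terminal EYFP and C-terminal Cerulean), 50 nM in PBS/1 mM DTT/0.02% Tween-20/0.1% BSA, preincubated 5 min RT with compound; 0.125 microM importin beta added, 45 min RT, CFP/YFP FRET ratio read.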
TDP1 inh: TDP1 (human) enzyme inhibition; Q9NUW8; recombinant TDP1, AlphaScreen DNA substrate cleavage; Potency, µM (highest dose often 130 µM), for inactives: at the top dose activity change, negative = inhibition, hits mostly inhibitors; 350,000 compounds, 0.28% hits; AID 485290; also: % is scaled to controls: 0 for no effect and ±100 for the full control effect; nearly all actives have a fitted effect of over 40% in size
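Tdp1 1 nM final; 15 min RT w/ cpd; substrate 15 nM, 5 min; beads 10 ug/ml, 10 min; AlphaScreen read. Neg ctrl: no enzyme.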
ClpP mod: qHTS Assay for Activators of ClpP | ATP-dependent Clp protease proteolytic subunit (Bacillus subtilis (strain 168)), P80244 | 340,000 compounds, 1.9% hits | AID 651965, 2013 | Potency, µM (titrated, usually from 57.5 µM), for the others: top-dose activity change, negative = active | purified B. subtilis ClpP, FRET peptide cleavage, 20 min; active = well fitted falling curve with a large enough effect; inconclusive = small, poorly fitted or top-dose-only effect; inactive = no such curve, though single readings can be large or run the other way; also: the source files actives as falling curves though it sought activators and does not explain the sign; nearly all actives have a fitted effect of over 65% in size
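Purified B. subtilis ClpP, 10 microg/mL final in Tris/HCl pH8 with KCl, BSA, glycerol and Tween-20, cleaved an Abz/nitrotyrosine-quenched decapeptide. Fluorescence (ex 320, em 430) was read at 0 and 20 min at room temperature. Delta was normalized to 5.8 microM ADEP and DMSO/no-enzyme controls.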
Rango release inh: inhibitors of RanGTP-induced Rango-importin beta complex dissociation | O95149+P62826 | Biochemical FRET Rango-importin beta, RanGTP-induced dissociation | Potency, µM (highest dose often 46.1 µM), without a hit: top-dose activity change, negative = inhibition | 340,000 compounds, 0.071% hits | AID 540253; calls by dose curve; also: % of control where 0% means no effect; nearly all actives have a fitted effect of over 45% in size
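Rango (0.1 uM)–importin beta (0.25 uM) complex; RanGTP-RCC1 trigger; 45 min RT; CFP/YFP FRET read.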
Numbers without * were called inactive; ? = inconclusive; · = no result given; ! = not confirmed by another sample; [ ] = dose if it differs, or a comment. Unless noted, calls follow the shape of the dose curve; as a rule, active = well fitted curve in the direction sought with a large enough effect; inconclusive = small, poorly fitted or top-dose-only effect, or another doubt; inactive = no such curve, though single readings can be large; an effect the other way counts as inactive or inconclusive. Potency is read from the fitted curve at half-maximal effect.

SMILES | TSG101-PTAP inh | ALOX12 inh | Rango-impB inh | TDP1 inh | ClpP mod | Rango release inh
COc1ccc(-c2cc(C[C@H]3CNCC[C@H]3CC(=O)N3CCN(c4ccccc4OC)CC3)no2)cc1 | · | 28µM* | · | · | · | ·
Cc1ccc(-c2cc(C(=O)Nc3nccs3)c3ccccc3n2)c(C)c1 | 2% | -4% | 1% | 3% | -3% | 2%
Oc1cc(NCc2cccnc2)ccc1-c1nc2ccccc2o1 | -7% | -1% | -5% | 6% | 35µM* | -7%
CCCN(CC1CCOC1)C(=O)Nc1ccc(Br)c(C)c1 (stereo not drawn) | · | 51% | · | · | · | ·
CCN1/C(=C/c2ccc3ccccc3[n+]2CCCS(=O)(=O)[O-])C=Cc2cc(C)ccc21 | -2% | 45µM* | ? | · | · | 5%
Cc1cc(C)nc(/N=c2/ssnc2Cl)c1 | 0% | 8.9µM* | -2% | 6% | -1% | -11%
CCc1cc(CNC(=O)c2ccc(OC3CCN(CCc4ccccc4)CC3)cc2)on1 | -2% | -2% | 3% | 14µM* | -1% | -1%
Cc1c(OCC(=O)OC(C)(C)C)ccc2c(-c3ccccc3)cc(=O)oc12 | · | -1% | · | · | · | ·
O=C(Cn1c(-c2cccs2)cc2ccccc21)N1CCN(c2ccccc2F)CC1 | · | -24% | · | 4% | 14µM* | ·
Nc1ccsc1C(=O)N1CCC2(CCC(=O)N(CC3CCCO3)C2)CC1 (stereo not drawn) | · | 7.9µM* | · | · | · | ·
N#Cc1nc(/C=C/c2cccs2)oc1NC1CC1 | · | 25µM* | · | · | · | ·
CCOC(=O)c1sc(N2C(=O)C(O)=C(C(=O)c3ccco3)C2c2cccc([N+](=O)[O-])c2)nc1C (stereo not drawn) | -9% | 45µM* | ? | 9% | -2% | -6%
COc1ccc(S(=O)(=O)N2CCN(c3nc(-c4cccs4)nc4ccccc34)CC2)cc1 | · | · | · | 0% | 28µM*! | ·
CC(=O)NCCCc1nc2ccccc2n1Cc1ccc(C)cc1 | 1% | -17% | -3% | 2% | 1% | 4%
Cc1n[nH]c(C)c1CCc1nc2c3ccccc3nc(SCC(=O)Nc3ccc(F)cc3)n2n1 | · | -7% | · | 0% | -1% | ·
O=C(CCN1CCN(CCO)CC1)Nc1ccc(C2CCCC2)cc1 | -1% | 45µM* | 0% | -3% | 0% | -7%
N#Cc1c(-c2ccccc2)cc(-c2ccc(O)cc2)nc1N | -7% | ? | ? | · | 4% | -28%
CCCCn1nnnc1C1(C)CCC(=O)N1c1ccc(N2CCOCC2)cc1 (stereo not drawn) | · | -1% | · | · | -1% | ·
Cn1c(=O)c2c(=O)cc(NNC(=O)CC#N)[nH]c2n(C)c1=O | -2% | ? | 1% | 0% | 0% | 15%
S=c1[nH]c(-c2cccc(Cl)c2)cs1 | · | 8.9µM* | · | · | · | ·
O=[N+]([O-])c1cc(S(=O)(=O)Nc2ccccc2)ccc1N1CCN(c2ccc(O)cc2)CC1 | 2% | 25µM* | -1% | -1% | 1% | ?
COC(=O)C1=NN[C@H](C(=O)OC(C)(C)C)[C@H]1c1ccccc1 | 2% | -24% | 3% | -5% | 16µM* | -14%
CCOc1ccccc1C(=O)NCCc1noc(C2CC2)n1 | · | 10% | · | · | · | ·
FC(F)(F)c1ccc(Cl)c(N/N=C/c2ccc(OCc3ccccc3)cc2)c1 | · | 2.5µM* | · | · | · | ·
Cc1cc(C)n(CCC(=O)N2CC(c3noc(COc4ccc(F)cc4)n3)C2)n1 | · | 57% | · | · | · | ·
Cn1cccc1C(=O)NC1CCCN(c2cc(-c3ccc(F)cc3)[nH]n2)C1 (stereo not drawn) | · | 47% | · | · | · | ·
CC(=O)Nc1cccc(-c2cnc3[nH]cc(CC(=O)N4CCOCC4)c3c2)c1 | · | 5%[176 µM] | · | · | · | ·

Bioassay records deposited in PubChem BioAssay by National Center for Advancing Translational Sciences (NCATS).
